Test [1] concerns PRMT1 (protein arginine N-methyltransferase 1). Nature of the test: PRMT1 binders on small-molecule microarrays, primary screen, biochemical, small-molecule microarray, 635 nm fluorescence (AID 1088).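 Also: binding of Prmt1 protein to compounds spotted on small-molecule microarray slides.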 The note with it: small-molecule microarray binding, higher = more signal.
Test [2] is described as follows: yeast growth modulation, basal conditions, primary screen, YJM789 clinical isolate, OD600, 24 h (AID 1089).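 Also: growth of clinical yeast isolate S. cerevisiae YJM 789 seeded 1000 cells per well; test concentration not given here.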 The note with it: S. cerevisiae YJM789 growth, higher = more signal, called active from +8 up or from −8 down.
Test [3] in a line: fission yeast growth modulation, primary screen, strain 972, OD600, 24 h, no modulator (AID 1090).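 Also: basal condition with compound alone and no growth modifier present; test concentration not given here.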 To be noted: S. pombe 972 growth, higher = more signal, called active from +8 up or from −8 down.
A short description of test [4]: S. cerevisiae growth modulation with rapamycin, primary screen, strain BY4716, OD600, 96 h (AID 1091). Also: test concentration not given here. To be noted: higher = more signal, called active from +8 up or from −8 down.
Test [5] addresses Torsin-1A-interacting protein 2 (Homo sapiens) (UniProt Q8NFQ8). Nature of the test: LULL1 binders on small-molecule microarray, primary screen, cell lysate, human LULL1 lysate, 635/667 nm fluorescence (AID 1092).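 Also: probe is lysate of COS7 cells overexpressing human LULL1; score merges per-feature 667 nm fluorescence with signal-to-noise.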 The note with it: hLULL1 lysate binding, 635 nm fluorescence, higher = more signal.
Test [6] can be described thus: E. coli growth modulation, two-sided OD650, primary screen, E. coli filamentation project, strain DRC41, 24 h (AID 1093).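 Also: MC1000 strain lacking acrAB efflux and sulA so SOS filamentation is blocked; test concentration not given here.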 To be noted: OD650, 24 h, higher = more signal, called active from +8 up or from −8 down.
Test [7] is described as follows: small-molecule microarray binders of probe aLefty2, primary screen, biochemical, biotinylated probe, 635/667 nm fluorescence (AID 1094).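 Also: score merges spot fluorescence near 667 nm with spot signal-to-noise ratio.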 The note with it: higher = more signal.
For test [8], the system named is Noggin (protein binding on small-molecule microarray). Kind of test: Noggin binders on small-molecule microarray, primary screen, biochemical, 635/667 nm fluorescence (AID 1095).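 Also: score merges 667 nm feature fluorescence with signal to noise over triplicate slides.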 The note with it: 635 nm fluorescence, higher = more signal.
Test [9] has as its target Neurogenic locus notch homolog protein 3 (Homo sapiens) (UniProt Q9UM47). Kind of test: NOTCH3 binders on small-molecule microarray, primary screen, biochemical, 635/667 nm fluorescence (AID 1096). The note with it: NOTCH3 binding, 635 nm fluorescence, higher = more signal.
A short description of test [10]: small-molecule microarray binders of probe aEGFR, primary screen, biochemical, biotinylated probe, 635/667 nm fluorescence (AID 1097).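 Also: probe is a biotinylated anti-EGFR antibody binding compounds printed on slides; score combines fluorescence near 667 nm and signal to noise of each spot.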 The note with it: higher = more signal.
Test [11] has as its system Plasmodium falciparum Sir2 (PF13_0152, Sir2A). Kind of test: pfSir2 binders on small-molecule microarrays, primary screen, biochemical, small-molecule microarray, 635 nm fluorescence (AID 1098).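 Also: score merges spot fluorescence intensity with its signal-to-noise ratio.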 To be noted: small-molecule microarray binding, fluorescence 635 nm; higher = more signal.
The nature of test [12]: small-molecule microarray binders of probe aDKK1, primary screen, biochemical, biotinylated probe, 635/667 nm fluorescence (AID 1099).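 Also: score merges 667nm spot fluorescence with signal to noise across triplicate slides; reference of the scale not given here.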 The note with it: higher = more signal.
A short description of test [13]: small-molecule microarray binders of probe aCHRDL2, primary screen, biochemical, biotinylated probe, 635/667 nm fluorescence (AID 1100). The note with it: higher = more signal.
Test [14] is described as follows: splicing luciferase reporter signal modulators, primary screen, spliceosome inhibition project, cell-based, HEK293, splice +/- reporter (AID 1101).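 Also: HEK293 cells carrying a splicing-competent luciferase reporter gene; test concentration not given here.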 To be noted: luminescence, 24 h, higher = more signal, called active from +8 up or from −8 down.
Test [15] concerns the target Fibroblast growth factor 10 (Homo sapiens) (UniProt O15520). Kind of test: FGF10 binders on small-molecule microarrays, primary screen, biochemical, small-molecule microarray, 635 nm fluorescence (AID 1102). To be noted: FGF10 binding, fluorescence 635 nm, higher = more signal.
Test [16] deals with glycogen synthase kinase-3 (GSK3A per assay name; protocol says GSK3B). Nature of the test: GSK3 binders on small-molecule microarrays, primary screen, biochemical, small-molecule microarray, 635 nm fluorescence, GSK3A (AID 1103). Also: the record names both GSK3A and GSK3B. The note with it: small-molecule microarray binding, fluorescence 635 nm; higher = more signal.
Test [17] concerns the target Epidermal growth factor receptor (Homo sapiens) (UniProt P00533). Kind of test: EGFR binders on small-molecule microarrays, primary screen, biochemical, small-molecule microarray, 635 nm fluorescence (AID 1104).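 Also: score merges 667 nm emission intensity with spot signal to noise over triplicate slides.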 The note with it: EGFR binding, higher = more signal.
Test [18] addresses Follistatin-related protein 3 (Homo sapiens) (UniProt O95633). Kind of test: FSTL3 binders on small-molecule microarrays, primary screen, biochemical, small-molecule microarray, 635 nm fluorescence (AID 1105).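 Also: score merges emission near 667 nm and signal to noise per printed spot across three slides.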 To be noted: FSTL3 binding, higher = more signal.
For test [19], the target named is Dickkopf-related protein 1 (Homo sapiens) (UniProt O94907). Nature of the test: DKK1 binders on small-molecule microarrays, primary screen, biochemical, small-molecule microarray, 635 nm fluorescence scan (AID 1106).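 Also: score merges emission near 667 nm with signal to noise over three replicate slides.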 To be noted: DKK1 binding, higher = more signal.
Test [20] relates to Inhibin beta A chain (activin A). Kind of test: INHBA (activin A) binders on microarrays, primary screen, biochemical, small-molecule microarray, 635 nm fluorescence scan (AID 1107).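 Also: mouse activin A protein probed at 4.33 µg/mL on printed slides; score merges bound-protein fluorescence near 667 nm with spot signal-to-noise.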 The note with it: small-molecule microarray binding, higher = more signal.

The structures appear in SMILES notation. Activity calls are given as the source filed them.

Dickkopf-related protein 1 (Homo sapiens), sequence (O94907 whole entry, looked up): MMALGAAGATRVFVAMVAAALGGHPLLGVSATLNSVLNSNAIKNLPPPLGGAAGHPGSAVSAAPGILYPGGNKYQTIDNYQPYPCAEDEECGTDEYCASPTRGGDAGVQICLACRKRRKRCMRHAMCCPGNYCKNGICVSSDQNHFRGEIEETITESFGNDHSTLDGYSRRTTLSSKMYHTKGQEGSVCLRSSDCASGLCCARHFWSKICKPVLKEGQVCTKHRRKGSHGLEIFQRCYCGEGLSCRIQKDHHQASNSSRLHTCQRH
Neurogenic locus notch homolog protein 3 (Homo sapiens), sequence (Q9UM47 whole entry, looked up): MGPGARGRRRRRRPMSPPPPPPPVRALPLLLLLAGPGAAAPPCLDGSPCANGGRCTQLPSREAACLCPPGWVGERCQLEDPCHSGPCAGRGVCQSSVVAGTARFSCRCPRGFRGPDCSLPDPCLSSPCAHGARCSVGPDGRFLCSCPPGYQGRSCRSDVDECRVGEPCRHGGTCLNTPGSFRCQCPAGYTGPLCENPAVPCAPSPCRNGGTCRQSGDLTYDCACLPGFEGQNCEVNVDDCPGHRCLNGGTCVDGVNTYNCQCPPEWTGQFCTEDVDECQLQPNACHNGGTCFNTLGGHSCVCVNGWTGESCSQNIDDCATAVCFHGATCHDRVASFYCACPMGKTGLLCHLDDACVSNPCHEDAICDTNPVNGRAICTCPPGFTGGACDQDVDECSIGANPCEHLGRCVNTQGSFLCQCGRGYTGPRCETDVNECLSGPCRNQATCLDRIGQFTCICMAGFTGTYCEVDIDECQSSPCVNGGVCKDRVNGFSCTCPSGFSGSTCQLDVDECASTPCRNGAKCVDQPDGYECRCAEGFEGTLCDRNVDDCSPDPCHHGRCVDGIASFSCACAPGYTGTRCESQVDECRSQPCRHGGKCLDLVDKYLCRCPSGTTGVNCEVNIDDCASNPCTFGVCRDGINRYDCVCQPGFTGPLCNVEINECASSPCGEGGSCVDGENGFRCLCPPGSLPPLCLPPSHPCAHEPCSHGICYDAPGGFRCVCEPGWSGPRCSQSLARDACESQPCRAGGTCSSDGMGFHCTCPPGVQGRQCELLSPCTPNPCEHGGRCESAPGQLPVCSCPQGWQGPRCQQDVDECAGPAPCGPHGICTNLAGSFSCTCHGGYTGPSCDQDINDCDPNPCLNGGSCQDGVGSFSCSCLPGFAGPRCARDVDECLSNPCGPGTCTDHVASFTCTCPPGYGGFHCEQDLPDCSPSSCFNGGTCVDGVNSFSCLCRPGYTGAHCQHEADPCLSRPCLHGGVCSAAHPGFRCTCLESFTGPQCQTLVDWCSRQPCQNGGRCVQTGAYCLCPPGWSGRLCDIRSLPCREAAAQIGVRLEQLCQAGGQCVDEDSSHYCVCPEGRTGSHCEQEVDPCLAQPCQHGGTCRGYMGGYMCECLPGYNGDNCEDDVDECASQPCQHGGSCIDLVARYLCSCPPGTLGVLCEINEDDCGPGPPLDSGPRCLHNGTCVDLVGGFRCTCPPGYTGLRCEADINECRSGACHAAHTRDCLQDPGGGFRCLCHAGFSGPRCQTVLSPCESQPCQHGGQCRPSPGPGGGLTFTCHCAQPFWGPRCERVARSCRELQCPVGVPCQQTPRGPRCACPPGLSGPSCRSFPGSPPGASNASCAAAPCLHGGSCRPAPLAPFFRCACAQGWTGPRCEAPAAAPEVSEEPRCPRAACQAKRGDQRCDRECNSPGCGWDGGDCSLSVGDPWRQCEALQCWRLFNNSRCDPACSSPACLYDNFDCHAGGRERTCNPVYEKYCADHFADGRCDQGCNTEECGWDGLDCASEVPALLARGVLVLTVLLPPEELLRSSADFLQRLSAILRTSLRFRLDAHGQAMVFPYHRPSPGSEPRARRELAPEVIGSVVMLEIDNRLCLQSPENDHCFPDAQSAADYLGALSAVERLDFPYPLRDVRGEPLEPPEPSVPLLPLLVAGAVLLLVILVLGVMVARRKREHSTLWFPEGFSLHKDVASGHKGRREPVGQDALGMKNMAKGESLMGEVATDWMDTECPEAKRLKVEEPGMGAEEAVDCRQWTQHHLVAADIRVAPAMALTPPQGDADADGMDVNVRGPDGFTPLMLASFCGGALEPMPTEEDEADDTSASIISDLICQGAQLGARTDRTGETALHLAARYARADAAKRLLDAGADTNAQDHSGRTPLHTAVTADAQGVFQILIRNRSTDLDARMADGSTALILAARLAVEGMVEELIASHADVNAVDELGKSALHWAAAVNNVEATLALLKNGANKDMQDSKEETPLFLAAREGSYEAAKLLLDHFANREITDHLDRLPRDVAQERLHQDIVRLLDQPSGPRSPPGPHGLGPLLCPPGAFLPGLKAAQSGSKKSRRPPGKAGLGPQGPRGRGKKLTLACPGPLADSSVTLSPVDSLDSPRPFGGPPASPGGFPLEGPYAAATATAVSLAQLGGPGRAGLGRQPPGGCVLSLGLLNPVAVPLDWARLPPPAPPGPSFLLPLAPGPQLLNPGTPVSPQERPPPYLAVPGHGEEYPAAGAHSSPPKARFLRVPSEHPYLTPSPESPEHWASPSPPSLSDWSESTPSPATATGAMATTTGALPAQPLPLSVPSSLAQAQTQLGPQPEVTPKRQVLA
Follistatin-related protein 3 (Homo sapiens), sequence (O95633 whole entry, looked up): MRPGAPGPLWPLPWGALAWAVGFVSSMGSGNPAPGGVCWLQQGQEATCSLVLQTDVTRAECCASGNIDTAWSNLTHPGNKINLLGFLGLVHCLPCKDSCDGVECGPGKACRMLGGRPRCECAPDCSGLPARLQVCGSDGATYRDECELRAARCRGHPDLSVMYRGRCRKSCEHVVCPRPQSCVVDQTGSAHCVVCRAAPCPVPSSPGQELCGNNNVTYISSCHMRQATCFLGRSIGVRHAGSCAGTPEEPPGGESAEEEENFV
Epidermal growth factor receptor (Homo sapiens), sequence (P00533 whole entry, looked up): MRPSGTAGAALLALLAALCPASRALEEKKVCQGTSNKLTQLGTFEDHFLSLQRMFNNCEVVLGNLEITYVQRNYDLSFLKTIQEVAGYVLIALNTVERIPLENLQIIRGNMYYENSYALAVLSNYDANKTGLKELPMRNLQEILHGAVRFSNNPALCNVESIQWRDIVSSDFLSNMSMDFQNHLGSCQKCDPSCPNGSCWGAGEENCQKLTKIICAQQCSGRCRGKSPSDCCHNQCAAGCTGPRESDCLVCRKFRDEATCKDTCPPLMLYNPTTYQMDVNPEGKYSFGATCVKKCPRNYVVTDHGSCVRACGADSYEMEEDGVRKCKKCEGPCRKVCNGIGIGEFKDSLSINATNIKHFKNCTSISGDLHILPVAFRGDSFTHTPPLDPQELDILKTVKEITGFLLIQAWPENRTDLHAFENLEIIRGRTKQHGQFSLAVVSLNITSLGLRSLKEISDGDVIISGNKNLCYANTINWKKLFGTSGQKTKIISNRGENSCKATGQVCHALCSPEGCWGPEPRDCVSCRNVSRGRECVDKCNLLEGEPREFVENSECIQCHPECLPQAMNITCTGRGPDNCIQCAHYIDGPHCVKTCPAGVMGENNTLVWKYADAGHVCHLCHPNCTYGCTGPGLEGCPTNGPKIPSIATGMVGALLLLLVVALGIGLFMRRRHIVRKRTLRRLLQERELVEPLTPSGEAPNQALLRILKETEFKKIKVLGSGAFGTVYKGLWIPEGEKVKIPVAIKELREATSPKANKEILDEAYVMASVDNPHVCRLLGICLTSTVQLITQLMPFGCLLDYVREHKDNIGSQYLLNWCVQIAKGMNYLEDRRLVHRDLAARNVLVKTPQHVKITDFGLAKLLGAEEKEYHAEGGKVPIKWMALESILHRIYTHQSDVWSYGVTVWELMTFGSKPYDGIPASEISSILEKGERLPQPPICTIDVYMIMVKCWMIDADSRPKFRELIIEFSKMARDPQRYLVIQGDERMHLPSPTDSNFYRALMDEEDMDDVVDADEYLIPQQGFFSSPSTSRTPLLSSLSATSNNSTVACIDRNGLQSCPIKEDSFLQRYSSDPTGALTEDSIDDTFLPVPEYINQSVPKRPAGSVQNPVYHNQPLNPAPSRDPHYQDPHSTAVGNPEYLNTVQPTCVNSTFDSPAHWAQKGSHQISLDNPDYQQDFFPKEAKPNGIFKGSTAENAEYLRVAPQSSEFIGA
Torsin-1A-interacting protein 2 (Homo sapiens), sequence (Q8NFQ8 whole entry, looked up): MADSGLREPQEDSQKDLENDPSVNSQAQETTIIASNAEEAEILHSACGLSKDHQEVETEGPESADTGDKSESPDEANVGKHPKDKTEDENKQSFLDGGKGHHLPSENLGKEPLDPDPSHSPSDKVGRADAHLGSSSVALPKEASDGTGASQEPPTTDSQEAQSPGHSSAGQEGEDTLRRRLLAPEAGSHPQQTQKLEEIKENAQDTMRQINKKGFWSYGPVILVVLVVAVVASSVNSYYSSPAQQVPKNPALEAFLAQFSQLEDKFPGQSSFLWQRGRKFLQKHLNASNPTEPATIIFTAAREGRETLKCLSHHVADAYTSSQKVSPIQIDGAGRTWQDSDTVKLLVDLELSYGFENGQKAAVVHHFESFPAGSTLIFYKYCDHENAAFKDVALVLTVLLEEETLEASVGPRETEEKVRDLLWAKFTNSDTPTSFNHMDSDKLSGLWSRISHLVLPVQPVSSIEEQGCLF
Fibroblast growth factor 10 (Homo sapiens), sequence (O15520 whole entry, looked up): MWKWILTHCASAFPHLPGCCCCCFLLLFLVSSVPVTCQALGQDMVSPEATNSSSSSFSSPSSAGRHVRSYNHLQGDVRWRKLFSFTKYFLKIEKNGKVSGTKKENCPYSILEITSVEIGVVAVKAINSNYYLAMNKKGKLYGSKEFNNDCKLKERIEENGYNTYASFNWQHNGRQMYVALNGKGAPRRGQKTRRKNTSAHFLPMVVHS

As for `CC(C)C(CO)N1C(=O)[C@@H]2[C@H]3C(=O)OCC=C[C@H]3OC23C=CCN(c2ccc4ccccc4c2)C(=O)[C@@H]13` (stereo not given in full), the composite z-score in test [1] was -0.382; in [5], 0.607; in [7], -0.192; in test [8] it was -1.21; in test [9] it was -0.319; in test [10], -0.127. Further, the composite z-score was 0.233 in [11]; -0.387 in test [12]; 0.343 in test [13]; -0.617 in test [15]; -1.15 in test [16]; -1.04 in test [17]. Moreover, the figures for the composite z-score in test [18], in test [19] and in test [20] were -1.3, -0.688 and -0.141, respectively. Further, the z-score in test [2] was 0.523 (inactive); in test [3] it was -0.494 (inactive); in [4], 1.17 (inactive); in test [6], 0.0732 (inactive); in test [14] it was 0.0617 (inactive).
Take `CCCNC(=O)[C@@]1(C)c2ccccc2C(=O)N(C(C)C)[C@H]1c1ccc(CO)cc1`: the composite z-score in test [1] is -0.535; in test [5], 2.75; in test [7], 0.0692; in test [8], -0.827; in [9] it was -1.05; in [10], -0.174. The composite z-score in [11] was 1.2; in test [12], 0.695; in test [13], 1.09; in test [15], -0.668; in test [16], -0.743; in test [17], -1.14. For the same compound, the results for the composite z-score in test [18], in [19] and in test [20] were -0.737, -0.612 and -0.105, respectively. Besides, the z-score is -0.141 (inactive) in [2]; -0.712 (inactive) in [3]; -0.397 (inactive) in test [4]; -1.2 (inactive) in [6]; 0.208 (inactive) in test [14].
As to `CCCCCN1CC=CC23O[C@@H]4C=CCCOC(=O)C4[C@H]2C(=O)N(CCCO)[C@@H]3C1=O` (stereo not given in full), the composite z-score in test [1] was 0.229; in test [5], -0.651; in [7], -0.257; in test [8] it was -0.272; in test [9], 0.0424; in test [10], -0.223. Also, the composite z-score in [11] is 1.06; in test [12] it was -0.117; in [13] it was -0.141; in [15], -0.0549; in [16] it was -0.452; in test [17] it was -0.928. Also, the composite z-score in [18] was -0.344; in test [19] it was 0.0124; in [20] it was -0.166. Besides, the z-score is 0.0103 (inactive) in test [2]; -1.3 (inactive) in [3]; -0.506 (inactive) in [4]; 2.22 (inactive) in test [6]; -0.588 (inactive) in [14].
As to `C=CCOC(=O)[C@H]1[C@@H]2C(=O)O[C@@H](c3ccccc3)[C@@H](c3ccccc3)N2[C@@H](c2ccc(OCCOC(=O)[C@H]3C[C@H]4C(=O)N[C@@H](CCCC[N+](C)(C)C)C(=O)N4[C@H]3c3ccc(O)cc3)cc2)[C@]12C(=O)Nc1ccccc12`, the composite z-score in [1] is -0.146; in [5], 1.68; in test [7], 0.126; in test [8], 1.08; in [9], 0.321; in test [10] it was -0.194. In addition, the composite z-score in test [11] was 1.63; in [12] it was -0.194; in test [13], -0.135; in test [15], 0.507; in test [16], -0.112; in test [17], -0.229. The results for the composite z-score in test [18], in test [19] and in test [20] were 0.563, 0.387 and -0.196, respectively. Also, the z-score in [2] was -0.193 (inactive); in test [3], -2.55 (inactive); in test [4] it was -1.05 (inactive); in test [6], -0.405 (inactive); in [14], -1.08 (inactive).
On to `CCCC[C@H]1OB(O)C[C@H]2C1=C(COc1ccccc1)C[C@H]1C(=O)N(Cc3ccccc3)C(=O)[C@H]12`, for which the composite z-score in [1] was 0.385; in test [5], 1.33; in [7], -0.121; in test [8] it was 1.51; in [9], 0.862; in test [10] it was -0.0828. The composite z-score was 0.412 in test [11]; -0.154 in test [12]; -0.283 in test [13]; 0.509 in test [15]; 0.103 in [16]; -0.248 in test [17]. The composite z-score is 0.581 in [18], 0.193 in [19] and 0.78 in test [20]. In addition, the z-score in [2] was -1.87 (inactive); in test [3], -1.54 (inactive); in test [4] it was -1.6 (inactive); in test [6], 0.194 (inactive); in test [14], -0.788 (inactive).
